Measured values from PubChem BioAssay AID504333 (National Center for Advancing Translational Sciences (NCATS), 2011).
In all, about 360,000 compounds went through this assay and about 16,000 (4.4%) were called active. A call without a number means that no potency is given here. About 9% were inconclusive and are not listed. The call rests on the fitted dose curve; in most records, active means well fitted inhibition curve with a large enough effect; inconclusive means small, poorly fitted or top-dose-only effect; inactive means no such curve, though single readings can be large or run the other way. The full list was thinned out, with actives kept by preference.

Each compound was assayed against Bromodomain adjacent to zinc finger domain protein 2B (Homo sapiens) (UniProt Q9UIF8) (assay: qHTS Assay for Inhibitors of BAZ2B). Conditions: AlphaScreen BAZ2B-H3K14Ac peptide displacement; series mostly up to 114 µM.
Chain of Bromodomain adjacent to zinc finger domain protein 2B (Homo sapiens) (Q9UIF8 whole entry, looked up, the tested form may be a part): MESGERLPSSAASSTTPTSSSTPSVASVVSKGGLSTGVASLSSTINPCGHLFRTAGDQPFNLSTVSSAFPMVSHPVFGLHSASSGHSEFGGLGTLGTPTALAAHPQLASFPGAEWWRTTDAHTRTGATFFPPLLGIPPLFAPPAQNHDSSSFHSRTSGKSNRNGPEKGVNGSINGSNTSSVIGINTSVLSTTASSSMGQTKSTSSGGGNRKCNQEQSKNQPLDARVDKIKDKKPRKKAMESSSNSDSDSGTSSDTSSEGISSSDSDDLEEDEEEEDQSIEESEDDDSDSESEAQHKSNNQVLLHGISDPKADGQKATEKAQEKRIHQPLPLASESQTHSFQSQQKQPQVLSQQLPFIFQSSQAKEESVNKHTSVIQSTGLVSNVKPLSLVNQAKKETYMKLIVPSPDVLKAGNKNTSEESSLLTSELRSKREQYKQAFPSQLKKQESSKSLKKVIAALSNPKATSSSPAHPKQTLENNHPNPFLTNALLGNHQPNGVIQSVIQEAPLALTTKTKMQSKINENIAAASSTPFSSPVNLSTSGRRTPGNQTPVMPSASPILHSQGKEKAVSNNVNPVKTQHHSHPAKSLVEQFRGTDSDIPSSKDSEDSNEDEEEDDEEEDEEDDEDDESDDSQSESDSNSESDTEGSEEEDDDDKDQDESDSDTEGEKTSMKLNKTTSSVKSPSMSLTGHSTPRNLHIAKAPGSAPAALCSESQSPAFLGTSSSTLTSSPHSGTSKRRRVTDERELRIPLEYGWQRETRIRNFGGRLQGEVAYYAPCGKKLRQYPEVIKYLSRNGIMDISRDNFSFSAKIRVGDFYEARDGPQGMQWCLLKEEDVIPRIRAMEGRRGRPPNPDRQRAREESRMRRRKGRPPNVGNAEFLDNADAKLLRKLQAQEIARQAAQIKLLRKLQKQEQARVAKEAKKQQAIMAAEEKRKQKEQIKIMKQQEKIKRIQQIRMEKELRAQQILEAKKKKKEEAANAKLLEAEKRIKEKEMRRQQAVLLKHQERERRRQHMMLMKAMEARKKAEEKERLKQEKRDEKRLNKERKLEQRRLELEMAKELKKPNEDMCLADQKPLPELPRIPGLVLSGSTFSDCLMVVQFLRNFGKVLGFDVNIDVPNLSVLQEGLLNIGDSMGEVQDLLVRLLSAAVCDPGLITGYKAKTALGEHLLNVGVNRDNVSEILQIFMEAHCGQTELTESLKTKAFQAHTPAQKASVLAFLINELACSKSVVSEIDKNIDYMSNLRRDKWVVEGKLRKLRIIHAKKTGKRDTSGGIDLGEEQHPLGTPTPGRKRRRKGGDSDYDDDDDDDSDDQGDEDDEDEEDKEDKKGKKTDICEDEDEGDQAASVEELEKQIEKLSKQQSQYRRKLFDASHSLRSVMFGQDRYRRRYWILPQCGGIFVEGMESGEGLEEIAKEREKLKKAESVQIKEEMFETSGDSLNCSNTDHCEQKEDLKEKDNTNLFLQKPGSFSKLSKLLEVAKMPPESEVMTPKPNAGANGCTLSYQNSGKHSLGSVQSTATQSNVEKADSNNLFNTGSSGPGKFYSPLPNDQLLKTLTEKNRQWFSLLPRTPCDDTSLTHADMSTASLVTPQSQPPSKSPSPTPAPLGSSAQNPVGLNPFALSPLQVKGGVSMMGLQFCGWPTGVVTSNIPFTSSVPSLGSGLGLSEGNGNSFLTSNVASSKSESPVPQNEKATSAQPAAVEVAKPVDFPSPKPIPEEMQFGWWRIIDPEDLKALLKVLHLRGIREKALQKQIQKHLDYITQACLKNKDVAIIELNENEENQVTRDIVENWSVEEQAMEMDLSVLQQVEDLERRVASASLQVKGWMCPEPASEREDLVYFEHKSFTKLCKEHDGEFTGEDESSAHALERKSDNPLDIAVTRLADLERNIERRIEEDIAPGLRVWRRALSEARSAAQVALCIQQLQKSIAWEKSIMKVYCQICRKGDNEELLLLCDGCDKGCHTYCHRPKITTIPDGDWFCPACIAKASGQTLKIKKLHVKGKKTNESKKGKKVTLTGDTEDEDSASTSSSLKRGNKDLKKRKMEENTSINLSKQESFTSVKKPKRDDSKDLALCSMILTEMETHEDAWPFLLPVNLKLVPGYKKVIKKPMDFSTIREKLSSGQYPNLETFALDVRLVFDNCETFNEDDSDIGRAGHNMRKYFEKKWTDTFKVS
Summary of the method: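 AlphaScreen displacement: compounds (up to 110uM) incubated 30 min at room temperature with a preformed 50 nM BAZ2B/50 nM biotinylated H3K14Ac peptide complex in PBS pH 7.4 with Tween-20. Donor and acceptor beads at 10 ug/mL final added, 20 min light-protected before reading.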
Further: nearly all actives have a fitted effect of over 60% in size.
Potency means the concentration at half of the fitted maximal effect.

SMILES | Potency
C/C(=N\Nc1cccc(C(=O)O)c1)c1ccc2c(c1)Nc1ccccc1S2 | 44.7 µM (active)
COc1cc(C2C(C(=O)c3ccc(C)o3)=C(O)C(=O)N2Cc2cccnc2)ccc1O (stereo not drawn) | 56.2 µM (active)
Cc1ccn2c(=O)nc(SCC(=O)NCc3ccc4c(c3)OCO4)nc2c1 | 56.2 µM (active)
CN(CC(=O)Nc1cccc(C(F)(F)F)c1)S(=O)(=O)c1cccs1 | inactive
COc1cc(C)ccc1OCCSc1nc2ccc(NC(=O)c3ccc(C)cc3)cc2s1 | inactive
Cc1ccc(SCC(=O)Nc2ccc3oc(-c4ccccc4F)nc3c2)cc1 | inactive
Cc1cc(C)cc(-n2ccnc2SCC(=O)Nc2nc3ccccc3s2)c1 | inactive
CCOc1ccc(OCC)c(NC(=O)c2c(C)nn(-c3ccccc3)c2-n2cccc2)c1 | inactive
CCOc1ccc(-n2c(O)c(/C=N/Nc3nnc(C)c(=O)[nH]3)c3ccccc3c2=O)cc1 | 12.6 µM (active)
Cc1cc(-c2ccc(C)c(S(=O)(=O)Nc3ccc(S(N)(=O)=O)cc3)c2)on1 | inactive
Cc1ccccc1CN1CCC(CNC(=O)c2c(C)oc3ncnc(N4CCCCC4)c23)CC1 | inactive
O=C1c2ccccc2NC(c2ccc(-c3cccc(Cl)c3)o2)N1O (stereo not drawn) | inactive
C/C(=N\NC(=O)Cc1ccc(Cl)cc1)c1ccccn1 | 44.7 µM (active)
COc1ccc(C(=O)Nc2ccc3nc(N4CCCCC4)cc(C)c3c2)cc1OC | inactive
CSCCC(NC(=O)c1ccco1)C(=O)Nc1cc(C)ccn1 (stereo not drawn) | inactive
Cc1cc(C)cc(NC(=O)CN2C(=O)c3ccccc3C2=O)c1 | inactive
COc1cccc(OC)c1C(=O)N1CCN(Cc2cccnc2)CC1 | 50.1 µM (active)
CCc1ccc(CN(Cc2ccco2)C(=O)c2ccccc2Cl)cc1 | inactive
CCc1ccc(Sc2cc(C(=O)NCCCOC(C)C)c3ccccc3n2)cc1 | inactive
COc1ccc(CCNC(=O)c2cc3cccc4c3n2CC(C)S4)c(OC)c1OC (stereo not drawn) | inactive
Cc1ccc(CCNC(=O)c2ccc(CNS(=O)(=O)c3ccc(C)cc3)cc2)cc1 | inactive

SMILES | Potency
COCCNC(=O)/C(C#N)=C/c1cccc(OCc2ccccc2)c1 | inactive
CCOc1ccc(Nc2ncnc3scc(-c4ccc(OC)cc4)c23)cc1 | inactive
CCOC(=O)c1c(/N=C/c2cc(C)ccc2O)sc2c1CCC2 | 50.1 µM (active)
Cc1ccc(C)n1C(Cc1ccccc1)C(=O)O (stereo not drawn) | 39.8 µM (active)
COC(=O)c1cccc(Cn2nnc3sc4c(c3c2=O)CCC(C(C)(C)C)C4)c1 (stereo not drawn) | inactive
Cc1ccc(C)c(Nc2nnc(-c3ccc(C)c(S(=O)(=O)N4CCCCC4)c3)c3ccccc23)c1 | inactive
O=C(Cc1ccc(S(=O)(=O)N2CCOCC2)s1)NCCC(c1ccccc1)c1ccccc1 | inactive
COc1ccc(/C=C(\C#N)c2c[nH]c3ccccc23)cc1 | inactive
Cc1c(C)n(Cc2ccc(Cl)cc2)c2ccc(C(=O)NCCc3ccc(S(N)(=O)=O)cc3)cc12 | inactive
CCOc1ccccc1NC(=O)Cc1cccs1 | 50.1 µM (active)
COc1ccc(Cl)cc1NC(=O)CSc1nc(-c2cccs2)cc(C(F)(F)F)n1 | inactive
COc1ccc(C(c2nnnn2Cc2cccs2)N2CCN(c3ccccc3)CC2)cc1OC (stereo not drawn) | inactive
O=C(CSc1ncc(S(=O)(=O)c2ccc(Br)cc2)c(=O)[nH]1)Nc1ccc2c(c1)OCCO2 | inactive
O=C1CC(c2ccc(F)cc2F)c2cc3c(cc2N1)OCO3 (stereo not drawn) | inactive
O=C(N/N=C/c1ccc(Br)o1)c1cncc(Br)c1 | inactive
Cc1ccc(-n2nc(C)c3c(C)cc(=O)n(CC(=O)Nc4ccc(C(C)C)cc4)c32)cc1 | inactive
Cc1ccc(SCC(=O)Nc2ncc(C)s2)cc1 | inactive
COc1ccc(S(=O)(=O)N(CC(=O)N/N=C/c2ccccc2C(=O)O)c2ccccc2OC)cc1 | inactive
COc1ccc(-c2nnc(SCC(=O)c3ccco3)n2-c2ccccc2)cc1 | inactive
COc1ccc(Cn2cc(C(=O)c3ccc(C)cc3)c(=O)c3cc(OC)c(OC)cc32)cc1 | inactive
Cc1cccc(N2CCN(C(c3ccccc3)c3nnnn3CC3CCCO3)CC2)c1C (stereo not drawn) | inactive

SMILES | Potency
CCOC(=O)N1CCN(C(=O)C(C)NC(=O)c2ccco2)CC1 (stereo not drawn) | inactive
CC1CCCN(c2csc3ccc(F)cc3c2=O)C1 (stereo not drawn) | inactive
COc1ccccc1-c1noc(CSc2nnc(-c3ccccc3)n2-c2ccc(C)c(C)c2)n1 | inactive
O=C(C1CC1)N1CCN=C1SCc1ccc(Cl)cc1 | inactive
COc1ccc(NC(=O)NC(C)c2c(-n3cccc3)sc(C)c2C)cc1OC (stereo not drawn) | 35.5 µM (active)
CC(=O)c1c(C)n(-c2ccc(C)cc2)c2ccc(O)cc12 | inactive
O=C(CSCc1cnn(-c2ccccc2)c1-n1cccc1)NCc1ccccc1Br | inactive
Fc1ccc(Br)cc1/C=N/n1cnnc1 | inactive
O=C(CCc1ccccc1)Nc1nn[nH]n1 | 70.8 µM (active)
CC(C)(C)OC(=O)N1CCC(c2c(C(=O)N3CCN(c4cccc(Cl)c4)CC3)cnn2-c2cccc(Cl)c2)CC1 | inactive
CCc1cccc(C)c1Nc1c(-c2ccc(N(C)C)cc2)nc2ncccn12 | 10 µM (active)
Cc1ccc(-n2c(C)cc(/C=N\NC(=O)CC(=O)NC(C)C)c2C)cc1 | inactive
O=C(NCc1ccccc1)c1cc(-c2cccc(Cl)c2)on1 | inactive
CCOC(=O)c1c(NC(=O)c2cc(CC)on2)sc(C(C)=O)c1C | inactive
Cc1oc(C)c2c(=O)cc(-c3ccc4c(c3)OCO4)cc(OC(=O)c3ccc(Cl)cc3)c12 | inactive
COc1ccc(CNc2nc(-c3ccc(Cl)cc3)nn2C(=O)c2ccccc2)cc1 | inactive
Cc1ccc(S(=O)(=O)N2CCN(CC(=O)N/N=C/c3cc([N+](=O)[O-])ccc3Cl)CC2)cc1 | inactive
O=C(Nc1nc(-c2cccnc2)cs1)c1ccccc1F | inactive
COc1ccc(-n2c(SCC(N)=O)nc3c(oc4ccccc43)c2=O)cc1 | inactive
CC1Cc2cc(S(=O)(=O)CCC(=O)NCc3ccc(Cl)cc3)ccc2N1C(=O)C1CC1 (stereo not drawn) | inactive
CCOc1ccc(N(CC)C(=O)c2noc3c2COc2ccc(C)cc2-3)cc1 | inactive
